The structures appear in SMILES notation. Records with an inconclusive call do not appear. The source made the active and inactive calls. Calls come from the whole dose curve; as a rule, active = well fitted curve in the direction sought with a large enough effect in the repeat runs; inconclusive = weak or mixed curves; inactive = no such curve, though single readings can be large; an effect the other way counts as inactive or inconclusive.
% is set by controls: 0 for no effect and ±100 for the full control effect.

Chain of Luciferin 4-monooxygenase (Photinus pyralis) (P08659 whole entry, looked up): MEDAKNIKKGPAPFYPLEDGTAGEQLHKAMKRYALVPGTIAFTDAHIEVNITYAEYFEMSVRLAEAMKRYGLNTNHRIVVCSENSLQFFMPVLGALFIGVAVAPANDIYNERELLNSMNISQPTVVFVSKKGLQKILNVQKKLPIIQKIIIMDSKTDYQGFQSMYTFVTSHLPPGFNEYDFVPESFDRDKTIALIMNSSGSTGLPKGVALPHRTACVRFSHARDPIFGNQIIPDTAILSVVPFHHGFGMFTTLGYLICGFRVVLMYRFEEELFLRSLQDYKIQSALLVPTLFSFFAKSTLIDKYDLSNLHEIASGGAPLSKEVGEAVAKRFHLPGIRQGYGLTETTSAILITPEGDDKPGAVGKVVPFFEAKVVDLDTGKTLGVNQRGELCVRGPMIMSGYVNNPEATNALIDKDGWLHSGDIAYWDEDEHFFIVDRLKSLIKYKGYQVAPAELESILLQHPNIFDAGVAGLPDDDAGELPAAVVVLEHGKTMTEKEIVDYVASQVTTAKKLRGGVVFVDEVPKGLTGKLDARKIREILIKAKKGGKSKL

Test system in one assay: not listed separately
Briefly: qHTS assay to identify small molecule antagonists of the estrogen related receptor (ERR) signaling pathway - cell viability counter screen (AID 1224818). Note: potency is the fitted concentration of half-maximal effect. The following applies: ERR reporter cell line viability counter screen; series mostly up to 46.1 µM; viability change, negative = cytotoxic: at the top concentration. In a few lines:
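After a 6 h pre-incubation, ERR cells were dosed by pin tool with compounds, positive/negative controls or DMSO alone. Following 17.5 h at 37 C and 30 min with CellTiter-Fluor, fluorescence was recorded.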
Regarding `S=P(N1CC1)(N1CC1)N1CC1`, the “viability change, negative = cytotoxic” value is 2.78% [at 92.2 µM] (inactive). For `Cc1cc2c(C(C)C)c(O)c(O)c(C=O)c2c(O)c1-c1c(C)cc2c(C(C)C)c(O)c(O)c(C=O)c2c1O`, the Potency was 10.2 µM (active). Consider `Brc1ccccc1-c1ccccc1`, for which the “viability change, negative = cytotoxic” value is 4.47% [at 92.2 µM] (inactive).

Test system in another assay: not listed separately
The assay can be described thus: qHTS assay to identify small molecule antagonists of the estrogen related receptor (ERR) signaling pathway (AID 1224819; note: nearly all actives have a fitted effect of over 50% in size; note: potency is the fitted concentration of half-maximal effect;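 for activity change, negative = inhibition: luminescence from an ERR-driven luciferase reporter measured with One-Glo reagent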). Conditions: ERR reporter cell line, luciferase inhibition; series mostly up to 92.2 µM; activity change, negative = inhibition: at the top concentration. In a few lines:
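Luminescence readout (One-Glo, 30 min, RT) of ERR cell line after 18 h compound exposure at 37 C; cells seeded 2,000/well, pre-incubated 6 h, compounds pinned from DMSO stocks.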
(In qHTS, concentration-response curves come from the screen itself.)
Consider `S=P(N1CC1)(N1CC1)N1CC1`, for which the “activity change, negative = inhibition” value is -9.56% (inactive).

In the case of `Cc1cc2c(C(C)C)c(O)c(O)c(C=O)c2c(O)c1-c1c(C)cc2c(C(C)C)c(O)c(O)c(C=O)c2c1O`, the Potency was 2.76 µM (active). On to `Brc1ccccc1-c1ccccc1`, for which the “activity change, negative = inhibition” value was 23.9% (inactive).

Test system in another assay: not listed separately
Briefly: qHTS assay to identify small molecule agonists of the estrogen related receptor signaling pathway with the pleiotropic PPARgamma coactivator (PGC) (AID 1224823). Conditions: ERR/PGC reporter cell line, luciferase agonist mode; series mostly up to 46.1 µM; activation: at the top concentration. The gist of the method: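 PGC/ERR reporter cells seeded 6 h, then exposed to compounds (23 nL in DMSO) for 18 h at 37 C. One-Glo luciferase luminescence read after 30 min at room temperature.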
For `S=P(N1CC1)(N1CC1)N1CC1`, the “activation” value is -1.75% [at 92.2 µM] (inactive). Still for that read-out and setting: with `COc1ccccc1OCCNCC(O)COc1cccc2[nH]c3ccccc3c12` (stereo not given) the figure was -7.66% (inactive); with `Cc1cc2c(C(C)C)c(O)c(O)c(C=O)c2c(O)c1-c1c(C)cc2c(C(C)C)c(O)c(O)c(C=O)c2c1O`, -5.58% (inactive); with `Brc1ccccc1-c1ccccc1`, -16.6% [at 92.2 µM] (inactive).

Test system in the next assay: not listed separately
The assay can be described thus: qHTS assay to identify small molecule antagonists of the estrogen related receptor (ERR) signaling pathway from Tox21 library - cell viability counter screen (AID 1224834). Note: nearly all actives have a fitted effect of over 30% in size. Note: potency is the fitted concentration of half-maximal effect. The following applies: ERR reporter cells viability, CellTiter-Fluor, 17.5 h; series mostly up to 92.4 µM; viability change, negative = cytotoxic: at the top concentration. In a few lines:
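After 17.5 h of compound exposure at 37 C, ERR cells are incubated with CellTiter-Fluor for 30 min and fluorescence intensity serves as the viability measure.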
For `[O]=[Zr]`, the “viability change, negative = cytotoxic” value is -0.557% (inactive). On the same count and under the same terms, the value for `Oc1ccc(-c2ccccc2)c(Cl)c1` was 0.622% (inactive). For `C=C1C(C)(C)[C@@]2(Cl)C(Cl)[C@]1(Cl)C(Cl)(Cl)C2(Cl)Cl` (stereo not given in full), the Potency was 67.3 µM (active).

Turning to `O=C1OC(=O)c2cccc3cccc1c23`, the “viability change, negative = cytotoxic” value is -4.2% (inactive).

Consider `S=P(N1CC1)(N1CC1)N1CC1`, for which the “viability change, negative = cytotoxic” value was 1.04% (inactive). In the case of `COc1ccccc1OCCNCC(O)COc1cccc2[nH]c3ccccc3c12` (stereo not given), the Potency is 23.7 µM (active).

Take `CC(COC(=O)c1ccccc1)OC(=O)c1ccccc1` (stereo not given): the “viability change, negative = cytotoxic” value is -4.65% (inactive). On to `CCCCCCCCCCCCN(CCO)CCO`, for which the Potency was 68.3 µM (active). Still for that read-out and setting: the value for `Cc1cc2c(C(C)C)c(O)c(O)c(C=O)c2c(O)c1-c1c(C)cc2c(C(C)C)c(O)c(O)c(C=O)c2c1O` was 13.3 µM (active); that for `CCN(CC)CCNc1ccc(CO)c2sc3ccccc3c(=O)c12` was 13.3 µM (active). On to `CCCCCCCCCCc1ccccc1`, for which the “viability change, negative = cytotoxic” value was -1.78% (inactive). With `Brc1ccccc1-c1ccccc1`, the “viability change, negative = cytotoxic” value was 0.729% (inactive). With `Nc1cc(Cl)c([N+](=O)[O-])cc1O`, the Potency was 54 µM (active).

On to `Oc1c(Br)cc(Br)c2cccnc12`, for which the Potency is 23.7 µM (active).

As to `CC(C)(C)C1=CC(=O)C=C(C(C)(C)C)C1=O`, the “viability change, negative = cytotoxic” value was 1.26% (inactive).

As to `C=C(C)C(=O)OCCC[Si](Cl)(Cl)Cl`, the “viability change, negative = cytotoxic” value is 0.479% (inactive). On the same count and under the same terms, the value for `C=CC(=O)OCCC#N` was 0.244% (inactive). On to `CC(C)(C)c1cc(/C=C2\SC(=N)NC2=O)cc(C(C)(C)C)c1O`, for which the Potency was 61.1 µM (active).

Consider `CC(C)(c1cc(Br)c(OCCO)c(Br)c1)c1cc(Br)c(OCCO)c(Br)c1`, for which the Potency was 42.3 µM (active).

A further assay addresses Luciferin 4-monooxygenase (Photinus pyralis) (UniProt P08659). The assay can be described thus: qHTS assay to identify small molecule inhibitors of firefly luciferase (AID 1224835). Note: nearly all actives have a fitted effect of over 25% in size. Note: potency is the fitted concentration of half-maximal effect. Conditions: purified P. pyralis luciferase, luminescence inhibition; series mostly up to 115 µM; activity change, negative = inhibition: at the top concentration. In a few lines: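 Quantitative HTS format; KM concentrations of both substrates. Purified P. pyralis FLuc activity quantified from luminescence images.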
Take `[O]=[Zr]`: the Potency was 39.8 µM (active). Consider `Oc1ccc(-c2ccccc2)c(Cl)c1`, for which the Potency was 39.9 µM (active). As to `CC(C)N=C(N)/N=C(\N)Nc1ccc(Cl)cc1`, the “activity change, negative = inhibition” value was 0.875% [at 52.9 µM] (inactive). Same read-out and setting: the value for `C=C1C(C)(C)[C@@]2(Cl)C(Cl)[C@]1(Cl)C(Cl)(Cl)C2(Cl)Cl` (stereo not given in full) was 4.06% (inactive); that for `Cc1cncc(C)c1` was 1.12% (inactive); that for `O=C1OC(=O)c2cccc3cccc1c23` was 1.09% (inactive). Still for that read-out and setting: the value for `S=P(N1CC1)(N1CC1)N1CC1` was 7.53% (inactive); that for `COc1ccccc1OCCNCC(O)COc1cccc2[nH]c3ccccc3c12` (stereo not given) was 0.542% [at 52.9 µM] (inactive). Still for that read-out and setting: the value for `CCc1cccc(CC)c1N(COC)C(=O)CS(=O)(=O)O` was -1.89% (inactive). Consider `CCCSS/C(CCO)=C(\C)N(C=O)Cc1cnc(C)nc1N`, for which the “activity change, negative = inhibition” value is -4.07% [at 52.9 µM] (inactive). `CC(COC(=O)c1ccccc1)OC(=O)c1ccccc1` (stereo not given): the “activity change, negative = inhibition” value was -7.04% (inactive). Consider `CSc1ccc2c(c1)N(CCC1CCCCN1C)c1ccccc1S2` (stereo not given), for which the Potency result was “inactive”.

For `CCCCCCCCCCCCN(CCO)CCO`, the “activity change, negative = inhibition” value is 1.05% (inactive). On the same count and under the same terms, with `COc1cccc(O)c1` the figure was 0.845% (inactive); with `Cc1cc2c(C(C)C)c(O)c(O)c(C=O)c2c(O)c1-c1c(C)cc2c(C(C)C)c(O)c(O)c(C=O)c2c1O`, 3.61% [at 52.9 µM] (inactive); with `CCN(CC)CCNc1ccc(CO)c2sc3ccccc3c(=O)c12`, 0.191% [at 52.9 µM] (inactive). Still for that read-out and setting: the value for `CCCCCCCCCCc1ccccc1` was 0.248% (inactive); that for `Clc1nc2ccccc2s1` was -7.65% (inactive). Turning to `Oc1c(Br)cc(Br)c2cccnc12`, the “activity change, negative = inhibition” value is -4.72% [at 52.9 µM] (inactive). `CCNc1nc(NC(C)CC)nc(OC)n1` (stereo not given): the “activity change, negative = inhibition” value was 0.0372% (inactive). Same read-out and setting: with `CC(C)(C)CC(C)(C)c1ccccc1O` the figure was 0.286% (inactive). Same read-out and setting: with `CC(C)(C)C1=CC(=O)C=C(C(C)(C)C)C1=O` the figure was -0.207% (inactive); with `C=C(C)C(=O)OCCC[Si](Cl)(Cl)Cl`, 1.13% (inactive); with `CCCCCCS`, 6.5% (inactive).

On to `C=CC(=O)OCCC#N`, for which the “activity change, negative = inhibition” value was -0.714% (inactive).

`CC(C)=CCCC(C)O` (stereo not given): the “activity change, negative = inhibition” value is 1.05% (inactive). Still for that read-out and setting: the value for `CC[N+](CC)(CC)Cc1ccccc1` was 2.71% (inactive); that for `C/C=C/C(=O)C1=C(C)CCCC1(C)C` was -2.63% (inactive). Still for that read-out and setting: the value for `CC(C)(C)c1cc(/C=C2\SC(=N)NC2=O)cc(C(C)(C)C)c1O` was -0.851% (inactive); that for `CC(C)(c1cc(Br)c(OCCO)c(Br)c1)c1cc(Br)c(OCCO)c(Br)c1` was 1.56% (inactive).

Turning to `CO[Si](CCCNCCNCCN)(OC)OC`, the “activity change, negative = inhibition” value was 0.583% (inactive).

Values taken from PubChem BioAssay (Tox21).
